# Compounds without any hit were thinned out: in the full panel of roughly 79,000, 15% have a hit. Values without a mark were called inactive. Activity calls are given as the source filed them. Cut-off read from the data, not from the text of the source: active = growth inhibition above about 70%; inactive = the rest.
# What was measured:
# [1] = NCI Yeast Anticancer Drug Screen. Data for the rad52 strain (AID 147);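 note: 0% = growth of vehicle-treated control cultures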; conditions: S. cerevisiae rad52 mutant growth inhibition, active compounds read high
# Summary of the method: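 Growth of repair-deficient yeast cells was compared between compound-treated and vehicle-treated cultures to give percent inhibition.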
# [2] = NCI Yeast Anticancer Drug Screen. Data for the wt1 strain (AID 149);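 note: 0% = growth of vehicle-treated wt1 cultures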; conditions: S. cerevisiae wt1 strain (SPY 50644) growth inhibition, active compounds read high
# Summary of the method: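 Growth inhibition read against vehicle controls after compound exposure of the wt1 yeast strain.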
# [3] = NCI Yeast Anticancer Drug Screen. Data for the rad50EPP+ strain (AID 151);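 note: 0% = growth of vehicle-treated control cultures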; conditions: S. cerevisiae rad50 mutant strain, active compounds read high
# Summary of the method: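 Measured: growth inhibition of rad50EPP+ yeast. Reference: vehicle-treated controls. Screen uses strains with defined genetic alterations in DNA damage repair or cell cycle control.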
# [4] = NCI Yeast Anticancer Drug Screen. Data for the rad50 strain (AID 155);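 note: 0% = growth of vehicle-only cultures of the same strain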; conditions: S. cerevisiae rad50 strain growth inhibition, active compounds read high
# Summary of the method: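 Readout: growth inhibition relative to vehicle-treated cultures. Compound exposure was carried out in a genetically defined yeast strain deficient in DNA damage repair.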
# [5] = NCI Yeast Anticancer Drug Screen. Data for the mec2-1 strain (AID 157); conditions: S. cerevisiae mec2-1 strain, active compounds read high
# Summary of the method: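 Compounds were applied to mec2-1 yeast cells. Their growth was then compared with that of vehicle-treated cultures to give growth inhibition.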
# [6] = NCI Yeast Anticancer Drug Screen. Data for the rad14 strain (AID 159);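 note: 0% = growth of vehicle-treated control cultures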; conditions: S. cerevisiae rad14 strain growth inhibition, active compounds read high
# Summary of the method: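 Growth inhibition vs vehicle controls; genetically altered yeast strain (DNA damage repair defect) treated with test compounds.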
# [7] = NCI Yeast Anticancer Drug Screen. Data for the sgs1 mgt1 strain (AID 161);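 note: 0% = growth of cultures given vehicle only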; conditions: S. cerevisiae sgs1 mgt1 strain, active compounds read high
# Summary of the method: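 Compounds are added to genetically altered yeast, and growth is compared with cultures given vehicle alone to give percent inhibition.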
# [8] = NCI Yeast Anticancer Drug Screen. Data for the CLN2oe strain (AID 163);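 note: 0% = growth of vehicle-only control cultures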; conditions: S. cerevisiae CLN2oe strain, active compounds read high
# Summary of the method: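 Cells of an engineered yeast line with disturbed cell-cycle regulation are treated with compound. Inhibition of growth is then calculated relative to the vehicle-treated reference.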
# [9] = NCI Yeast Anticancer Drug Screen. Data for the cln2 rad14 strain (AID 165);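 note: 0% = growth equal to vehicle treated cultures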; conditions: S. cerevisiae cln2 rad14 strain, active compounds read high
# Summary of the method: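 Strain: cln2 rad14 yeast, altered in cell cycle control and DNA damage repair. Read-out: growth inhibition vs vehicle.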
# [10] = NCI Yeast Anticancer Drug Screen. Data for the bub3 strain (AID 167); conditions: S. cerevisiae bub3 mutant strain, active compounds read high
# Summary of the method: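 Readout: yeast growth inhibition, expressed relative to vehicle-only wells. The test organism is a mutant strain from a panel with lesions in DNA repair or checkpoint genes.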
# [11] = NCI Yeast Anticancer Drug Screen. Data for the wt2 strain (AID 169);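 note: 0% = growth of vehicle-treated yeast cultures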; conditions: S. cerevisiae wt2 strain growth inhibition, active compounds read high
# Summary of the method: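 Growth of compound-treated yeast is measured and expressed as inhibition relative to vehicle-only controls.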
# [12] = NCI Yeast Anticancer Drug Screen. Data for the mlh1 strain (AID 171);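 note: 0% = growth of vehicle-treated control cultures of the same strain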; conditions: S. cerevisiae mlh1 strain growth inhibition, active compounds read high
# Summary of the method: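 Test agents were incubated with yeast bearing a defined DNA damage repair or cell cycle control alteration; values are growth inhibition normalised to vehicle-treated cultures.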
# [13] = NCI Yeast Anticancer Drug Screen. Data for the sgs1 strain (AID 173);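 note: 0% = growth of vehicle-only control cultures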; conditions: S. cerevisiae sgs1 mutant, active compounds read high
# Summary of the method: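 Strain with an altered DNA repair or cell cycle pathway exposed to compound. Growth then measured. Value = inhibition versus vehicle control.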
# [14] = NCI Yeast Anticancer Drug Screen. Data for the mlh1 rad18 strain (AID 175); conditions: S. cerevisiae mlh1 rad18 strain growth inhibition, active compounds read high
# Summary of the method: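 A repair-deficient yeast strain is exposed to test compound, and growth is scored relative to vehicle-treated controls.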
# [15] = NCI Yeast Anticancer Drug Screen. Data for the rad18 strain (AID 177); conditions: S. cerevisiae rad18 mutant growth inhibition, active compounds read high
# Summary of the method: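 DNA-repair-defective yeast; compound treatment; growth inhibition scored against vehicle.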
# [16] = at 5.0 µM (retest, dose inferred, filed as 0.5)
# [17] = at 50.0 µM (retest, dose inferred, filed as 5.0)
structure (smiles),measurement,setting,value
O=C1CC(=O)N(C2CCCCC2)C(=O)N1c1ccccc1S(=O)(=O)Oc1ccccc1,growth inhibition,[1]; at 1.2 µM,1%
same,growth inhibition,[1]; at 3.7 µM,3%
same,growth inhibition,[1]; at 11.0 µM,4%
same,growth inhibition,[1]; at 33.0 µM,24%
same,growth inhibition,[1]; at 100.0 µM,64%
same,growth inhibition,[2]; at 1.2 µM,1%
same,growth inhibition,[2]; at 3.7 µM,-5%
same,growth inhibition,[2]; at 11.0 µM,-14%
same,growth inhibition,[2]; at 33.0 µM,12%
same,growth inhibition,[2]; at 100.0 µM,51%
same,growth inhibition,[3]; at 1.2 µM,-22%
same,growth inhibition,[3]; at 3.7 µM,-19%
same,growth inhibition,[3]; at 11.0 µM,-16%
same,growth inhibition,[3]; at 33.0 µM,2%
same,growth inhibition,[3]; at 100.0 µM,-49%
same,growth inhibition,[4]; at 1.2 µM,-12%
same,growth inhibition,[4]; at 3.7 µM,-3%
same,growth inhibition,[4]; [16],66%
same,growth inhibition,[4]; at 11.0 µM,-12%
same,growth inhibition,[4]; at 33.0 µM,5%
same,growth inhibition,[4]; [17],99% (active)
same,growth inhibition,[4]; at 50.0 µM,38.6%
same,growth inhibition,[4]; at 100.0 µM,33%
same,growth inhibition,[5]; at 1.2 µM,11%
same,growth inhibition,[5]; at 3.7 µM,0%
same,growth inhibition,[5]; [16],69%
same,growth inhibition,[5]; at 11.0 µM,-18%
same,growth inhibition,[5]; at 33.0 µM,13%
same,growth inhibition,[5]; [17],99% (active)
same,growth inhibition,[5]; at 50.0 µM,41%
same,growth inhibition,[5]; at 100.0 µM,36%
same,growth inhibition,[6]; at 1.2 µM,-18%
same,growth inhibition,[6]; at 3.7 µM,-22%
same,growth inhibition,[6]; at 11.0 µM,-26%
same,growth inhibition,[6]; at 33.0 µM,-18%
same,growth inhibition,[6]; at 100.0 µM,18%
same,growth inhibition,[7]; [16],3%
same,growth inhibition,[7]; [17],31%
same,growth inhibition,[7]; at 50.0 µM,54.4%
same,growth inhibition,[8]; at 1.2 µM,6%
same,growth inhibition,[8]; at 3.7 µM,-1%
same,growth inhibition,[8]; at 11.0 µM,7%
same,growth inhibition,[8]; at 33.0 µM,43%
same,growth inhibition,[8]; at 100.0 µM,72% (active)
same,growth inhibition,[9]; [16],60%
same,growth inhibition,[9]; [17],80% (active)
same,growth inhibition,[9]; at 50.0 µM,68%
same,growth inhibition,[10]; at 1.2 µM,-13%
same,growth inhibition,[10]; at 3.7 µM,0%
same,growth inhibition,[10]; [16],25%
same,growth inhibition,[10]; at 11.0 µM,2%
same,growth inhibition,[10]; at 33.0 µM,7%
same,growth inhibition,[10]; [17],42%
same,growth inhibition,[10]; at 50.0 µM,58.4%
same,growth inhibition,[10]; at 100.0 µM,32%
same,growth inhibition,[11]; at 1.2 µM,0%
same,growth inhibition,[11]; at 3.7 µM,-33%
same,growth inhibition,[11]; at 11.0 µM,-27%
same,growth inhibition,[11]; at 33.0 µM,-3%
same,growth inhibition,[11]; at 100.0 µM,41%
same,growth inhibition,[12]; at 1.2 µM,-10%
same,growth inhibition,[12]; at 3.7 µM,-19%
same,growth inhibition,[12]; at 11.0 µM,-11%
same,growth inhibition,[12]; at 33.0 µM,7%
same,growth inhibition,[12]; at 100.0 µM,46%
same,growth inhibition,[13]; at 1.2 µM,-7%
same,growth inhibition,[13]; at 3.7 µM,-5%
same,growth inhibition,[13]; at 11.0 µM,-1%
same,growth inhibition,[13]; at 33.0 µM,20%
same,growth inhibition,[13]; at 100.0 µM,56%
same,growth inhibition,[14]; [16],61%
same,growth inhibition,[14]; [17],100% (active)
same,growth inhibition,[14]; at 50.0 µM,41.4%
same,growth inhibition,[15]; at 1.2 µM,-15%
same,growth inhibition,[15]; at 3.7 µM,-13%
same,growth inhibition,[15]; at 11.0 µM,-19%
same,growth inhibition,[15]; at 33.0 µM,-18%
same,growth inhibition,[15]; at 100.0 µM,12%

# From PubChem BioAssay (NCI)
